MCF10A rerep: DNA re-replication induction in MCF 10a cells. AID 624296. MCF 10A DNA re-replication, Hoechst nuclear intensity, 48 h. 350,000 compounds, 2.9% hits. Potency, µM (doses to about 46.1 µM), for the others: at the highest dose activity, positive = re-replication, hits mostly activators; further: % of control where 0% means no effect; nearly all actives have a fitted effect of over 50% in size
ELG1 DNA repair: blocks ELG1-dependent DNA repair in HEK293T cells | HEK293T ELG1-luciferase reporter, luminescence, 16 h; DNA damage induced by 5-fluorouridine | Potency, µM (doses to about 46.1 µM), for inactives: at the top dose activity change, negative = inhibition, actives largely listed as inhibitors | 330,000 compounds, 2.3% hits; further: on the % scale 0 is the no-effect control and ±100 the full control effect; nearly all actives have a fitted effect of over 55% in size
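Overnight (16 hr) co-exposure of 2,000 cells/well to 5-fluorouridine and compound at 37 °C preceded detection. Luciferase was quantified via ONE-Glo luminescence; loss of signal denotes inhibition.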
KB-3-1 cytotox: kills parental KB-3-1 adenocarcinoma cells; KB-3-1 viability, CellTiter-Glo ATP luminescence, 72 h; Potency, µM (doses to about 46.1 µM), hits mostly cytotoxic; 400,000 compounds, 1.4% hits; AID 1347075; further: on the % scale 0 is the no-effect control and ±100 the full control effect; nearly all actives have a fitted effect of over 60% in size
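72 h, 37 °C compound treatment of KB-3-1 parental cells; CellTiter-Glo added, 10 min, luminescence read. Data corrected against DMSO-only plates and normalized before curve fitting.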
KB-V1 MDR tox: kills drug-selected multidrug resistant KB-V1 cells. KB-V1 MDR cells viability, CellTiter-Glo, 72 h. 400,000 compounds, 3.4% hits. AID 1347076. Potency, µM (highest dose often 46.1 µM), actives largely listed as cytotoxic; further: on the % scale 0 is the no-effect control and ±100 the full control effect; nearly all actives have a fitted effect of over 60% in size
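KB-V1 MDR subline cells in DMEM (phenol-red free, 10% FBS) exposed to compounds in qHTS concentration series for 72 h at 37 degrees C. Viability read by CellTiter-Glo luminescence; concentration-effect curves fitted after normalization and correction.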
SW480 rerep: induces DNA re-replication in SW480 colon adenocarcinoma cells | Potency, µM (doses to about 46.1 µM), without a hit: top-dose re-replication activation, actives largely listed as activators | 340,000 compounds, 1.8% hits | SW480 DNA re-replication, Hoechst DNA content imaging, 48 h; further: % of control where 0% means no effect; nearly all actives have a fitted effect of over 55% in size
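Quantitative HTS format with DMSO vehicle controls; 48 hr drug incubation at 37 C, then 40 min Hoechst staining and scanning imager measurement at 405 nm excitation.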
The depositor's hits bear a star; i = inactive; ? = inconclusive; . = not tested or not shown; ! = a repeat was not active; [ ] = remark or other dose. Hits are enriched below; roughly 8.1% of the tested compounds scored in any of these assays. The call rests on the fitted dose curve; in most records, active means well fitted curve in the direction sought with a large enough effect; inconclusive means small, poorly fitted or top-dose-only effect, or another doubt; inactive means no such curve, though single readings can be large; an effect the other way counts as inactive or inconclusive. Potency means the concentration at half of the fitted maximal effect.

SMILES | MCF10A rerep | ELG1 DNA repair | KB-3-1 cytotox | KB-V1 MDR tox | SW480 rerep
CN(C)c1ccc(/C=C/c2c3c(nc4ccccc24)CCCC3)cc1 | . | . | i | i | .
O=C1CC(Sc2nnnn2-c2ccccc2)C(=O)N1c1cccc(Cl)c1 (configuration not stated) | ? | 2.5% | ? | i | ?
COc1cc(C2CC(=O)Oc3cc4c(cc32)OCO4)cc(OC)c1OC (configuration not stated) | -26.7% | ? | i | i | -2.1%
O=C(Nc1cccc([S+](=O)([O-])Nc2ccccc2F)c1)c1ccccc1 | . | . | i | i | .
CC1CCCCC1NC(=O)CN1c2cccc3cccc(c23)S1(=O)=O (configuration not stated) | -2.1% | -12.8% | i | ? | -5.2%
CCOCCCNC(=O)/C=C1\Sc2ccccc2N(Cc2ccccc2F)C1=O | 7.31µM* | 13.1% | i | i | ?
Cc1cc(C)n(-c2nnc(SCC(=O)NC3CCCC3)c3ccccc23)n1 | 0.5% | 16.4µM* | i | i | 0.8%
Cc1ccc(S(=O)(=O)N(C)c2ccc(C(=O)NCc3cccnc3)cc2)cc1 | 5.1% | -6.7% | i | i | -21.1%
COc1ccc(NC(=O)C(=O)NCC2CCCN2S(=O)(=O)c2ccc(C)cc2)cc1 (configuration not stated) | ? | -20.0% | 0.146µM* | 0.231µM* | ?
COC(=O)c1cc(OC)c(OC)cc1NC(=O)c1ccco1 | 2.8% | 23.1µM* | i | ? | 10.3%
CC(=O)c1c(C)[nH]c(C(=O)OCn2nnc3ccccc3c2=O)c1C | 2.8% | 18.4µM* | i | i | -1.9%
OC1CCCN(c2c3c(nc4cc(-c5cccc(F)c5)nn24)CCCC3)C1 (configuration not stated) | 26.7% | ? | i | i | 7.5%
CCOc1cc(C2C(C#N)=C(N)OC(C)=C2C(C)=O)c(Br)c(Br)c1OC(C)C (configuration not stated) | 16.4µM* | -28.9% | ? | 14.6µM* | 8.2µM*
CCCN1C(=O)C(=O)c2cc(C)ccc21 | 89.0% | ? | 6.51µM* | 8.2µM* | 6.51µM*
CCn1c(COc2cccc(C)c2C)nnc1SCC(=O)N1CCN(c2ccc(OC)cc2)CC1 | 2.8% | 10.3µM* | 14.6µM* | 2.31µM* | -6.1%
CCOc1ccc(-c2nonc2NC(=O)c2oc3cc(C)c(C)cc3c2C)cc1OCC | . | . | i | i | .
COc1ccc(/C=C2\Sc3ccc(C(=O)N4CCOCC4)cc3N(C)C2=O)cc1 | ? | ? | i | i | -8.2%
CCOc1ccc(NC(=O)C2CCN(S(=O)(=O)c3cccs3)CC2)cc1 | 8.2% | 0.0% | ? | ? | -8.2%
CCOC(=O)C1CCN(c2ncnc3c2cnn3C)CC1 | -0.7% | -0.7% | i | i | 10.6%
CCOC(=O)c1nnn(C(CC)C(=O)Nc2ccc(F)cc2)c1C(=O)OCC (configuration not stated) | . | . | i | ? | .
CC(=O)C[C@@H](O)CC(=O)[C@@H]1OC(=O)[C@H](C)C/C=C\Cc2ccccc21 | 8.1% | 16.1% | i | i | 2.3%
c1ccc(CN(CC2=NCCN2)c2ccccc2)cc1 | 8.7% | 2.1% | i | i | 0.231µM*!
O=C(Nc1ccc(OC(F)F)cc1)c1cc(S(=O)(=O)N2CCOCC2)ccc1N1CCCC1 | -3.3% | . | i | 9.2µM* | -2.4%
O=C(NCCN1CCOCC1)C1CCC(CNS(=O)(=O)c2ccc(Cl)cc2)CC1 (configuration not stated) | 16.4µM* | -10.2% | i | i | 3.9%
COc1ccc(NC(=O)CC2C(=O)N(c3cccc(OC)c3)C(=O)N2C2CCCCC2)cc1 (configuration not stated) | 2.7% | -8.9% | i | 16.4µM* | -3.3%
SMILES | MCF10A rerep | ELG1 DNA repair | KB-3-1 cytotox | KB-V1 MDR tox | SW480 rerep
Cc1cc(Cl)c2c(c1)[C@]1(C(=O)N2)[C@@H]2C(=O)N(Cc3ccccc3)C(=O)[C@@H]2[C@@H]2CCCN21 | 9.1% | ? | ? | ? | 16.1%
CCOc1ccc(NC(=O)Cn2cc(C(=O)c3ccc(CC)cc3)c(=O)c3cc(C)ccc32)cc1 | . | . | i | i | .
Cc1ccsc1/C=N/NC(=O)c1cc(-c2ccncc2)nc2ccccc12 | 0.731µM* | ? | 1.16µM* | ? | 1.46µM*
Cc1ccc(NC(=O)N2CCCC(c3nc(-c4ccc(F)cc4)no3)C2)cc1 (configuration not stated) | 0.1% | -4.4% | i | i | -4.9%
CCN(CC)S(=O)(=O)c1ccc(C)c(NC(=O)CNc2cccc(S(=O)(=O)N3CCOCC3)c2)c1 | ? | ? | i | i | -527.0%
O=C1NC[C@@H](CCCCN2C[C@H](Cc3ccc(O)cc3)N(CCc3ccccc3)C(=O)C2=O)N(CCc2ccccc2)C1=O | . | . | i | i | .
COc1cccc(CN2C(=NC(=O)C3CCCO3)SC3CS(=O)(=O)CC32)c1 (configuration not stated) | . | . | i | i | .
CCC(C)NC(=O)CSc1nc2c(sc3ccccc32)c(=O)n1CCCN1CCOCC1 (configuration not stated) | 0.1% | 0.4% | i | i | -7.5%
CN1CCN(C(=O)C2Cc3c(-c4cccc(F)c4)ccnc3O2)CC1 (configuration not stated) | . | . | i | i | .
CC(C)(C)NC(=O)[C@H]1CN(Cc2cccnc2)CCN1C[C@@H](O)C[C@@H](Cc1ccccc1)C(=O)N[C@H]1c2ccccc2C[C@H]1O | ? | . | . | . | 3.2%
O=C(N/N=C/c1ccoc1)c1ccccc1F | -2.8% | ? | i | i | -3.3%
O=C(Nc1ccccc1)c1ccc(NC2CCCCC2)c(S(=O)(=O)N2CCOCC2)c1 | 13.4% | 14.6µM* | i | ? | 2.6%
O=C1NC(=O)C(=Cc2ccccc2[N+](=O)[O-])S1 | 20.6µM* | . | ? | ? | ?
COC1OC(O)C(NC(=O)C(F)(F)F)CC1O (configuration not stated) | -1.8% | . | i | i | -2.1%
CN(C)c1ccc(-c2c(-c3ccc4c(c3)OCO4)noc2-c2ccsc2)cn1 | ? | ? | ? | 10.3µM*! | ?
O=C(CC1S/C(=N/N=C/c2cccnc2)NC1=O)Nc1ccccc1 (configuration not stated) | 17.2% | 3.0% | i | i | -1.4%
O=C1COc2ccccc2N1Cc1c(F)cccc1Cl | 23.1µM* | 12.4% | i | i | 49.6%
Oc1c(CNc2ccccc2)cc(COCc2ccccc2)c2cccnc12 | 7.7% | ? | i | i | 0.461µM*
Cc1cc(NC(=O)c2cccs2)n(-c2nc3ccccc3[nH]2)n1 | ? | -11.8% | ? | ? | 4.61µM*
CCOC(=O)C1=C[C@@H](CC)N(S(=O)(=O)c2ccc([N+](=O)[O-])cc2)[C@H]1c1ccccc1 | . | . | i | i | .
O=c1cc(-c2ccccc2)oc2ccc(O)cc12 | -1.5% | ? | i | 5.8µM* | -11.4%
CC/C=C/C(=O)N1CC2(CC(c3cccc(NC(=O)COc4ccc(Cl)cc4)c3)=NO2)C[C@H]1C(N)=O (some centres not stated) | ? | 16.4µM* | i | i | 2.0%[9.22 µM]
O=c1n(Cc2ccc(Cl)cc2)c2sc3c(c2c2ncnn12)CCCC3 | ? | ? | ? | ? | -4.7%
CCN(CC(=O)Nc1c(F)cccc1F)C(=O)c1ccc(OC)c(S(=O)(=O)NC2CCCC2)c1 | . | . | i | i | .

Source: PubChem BioAssay
